Compound activity as filed in PubChem.
This excerpt belongs to a sample that is enriched for hits.
mHTT CaM bind: mutant huntingtin-calmodulin interaction inhibitors – biochemical, AlphaScreen, primary screen; AlphaScreen His-mHTT/GST-CaM binding, luminescence; inhibition, % at 15 µM; 190,000 compounds, 3.6% hits; AID 1671202, 2021
Pf apPOL block: Pf-apPOL inhibitors, biochemical, fluorescence; Recombinant Pf-apPOL, molecular beacon fluorescence, 1.5 h; inhibition, % at 10 µM; Plasmodium falciparum apicoplast DNA polymerase (apPOL); 210,000 compounds, 0.25% hits
Large screens that a line does not name were inactive; ! = not confirmed by another sample. Cut-off read from the data, not from the text of the source: active = inhibition above about 50%; inactive = the rest.

Cc1ccc(N=Cc2cc(Br)cc(Cl)c2O)c(O)c1	none
O=C(Nc1ccc(I)cc1)N1CCOCC1	none
Cc1ccc(C)c(CN2C(=O)NC3(CCN(C(=O)Cc4ccc(Cl)cc4)CC3)C2=O)c1	mHTT CaM bind 58
O=S(=O)(c1ccc2[nH]c3c(c2c1)CCCCC3)N1CCC2(CC1)OCCO2	mHTT CaM bind 57.8
CCN(C)c1nc(-c2cccc(F)c2F)c2c(N)n(-c3cccc(F)c3)nc2n1	none
Cc1c(Cl)cccc1NC(=O)N1CCc2c(c(COCc3cccc(F)c3)nn2C)C1	none
COc1cccc(C2CC(c3cccs3)=NN2C(=O)C(OC)c2ccccc2)c1O (stereo not drawn)	none
CCCCCSc1nnc2c(n1)OC(c1cccnc1)Nc1ccccc1-2 (stereo not drawn)	none
Cc1ccc(S(=O)(=O)N=C2C=C(Nc3cccc(C)c3)C(=O)c3ccccc32)cc1	mHTT CaM bind 82.0
CCc1ccc(C2Nc3ccccc3NC3=C2C(=O)CC(c2ccc(OC)cc2)C3)s1 (stereo not drawn)	none
O=C(Nc1cccc(F)c1)N1CCC2(CC1)Nc1cccnc1NC2=NCc1ccccc1	mHTT CaM bind 98.7
O=C(c1cccc(Cl)c1)N1N=C(C(F)(F)F)CC1(O)c1ccc(Cl)cc1 (stereo not drawn)	mHTT CaM bind 76
O=C(c1ccoc1)N1CCCC(OCc2nc(-c3ccccc3)no2)C1 (stereo not drawn)	none
Cc1ccc(C(=O)N2CCC(O)(c3ccccc3)C(N(C)C)C2)cn1 (stereo not drawn)	none
COc1ccc(-c2coc3c4c(ccc3c2=O)OCN(c2cc(Cl)c(OC)cc2OC)C4)cc1	mHTT CaM bind 60.0
O=C(O)c1ccc(Nc2nc(-c3cccnc3)cs2)cc1	none
Cc1ccc(C)c(-c2csc(Nc3ncccn3)n2)c1	none
CCC(=O)Nc1cccnc1-c1ccc(C(=O)Nc2ccccc2OC)cc1	none
Cc1[nH]c2ccccc2c1CN1CCc2ccccc2C1	mHTT CaM bind 62
OCc1ccc(-c2ccc(Cl)cc2Cl)o1	none
CC(C)C(=O)Nc1ccc(C2(C(=O)N3CCN(c4ccccc4)CC3)CCCCC2)cc1	mHTT CaM bind 50.8
COc1ccccc1N1C=C(C#N)S(=O)(=O)c2ccc(F)cc21	none
O=C(Cn1c(C(F)(F)F)nc2ccccc21)NCc1ccco1	none
Cc1ccc(C(=O)N2CCC(C(=O)N3CCN(c4ccccc4F)CC3)CC2)cc1	Pf apPOL block 57.4
CCCNC(=O)c1sc2c(Cl)c(OC)ccc2c1Cl	mHTT CaM bind 100.3
O=C(CCC1CCCN(C(=O)Nc2cccc(F)c2)C1)NCc1ccc(F)cc1Cl (stereo not drawn)	none
O=C(CN1CCN(c2cccc(Cl)c2)C1=O)NC1CCS(=O)(=O)C1 (stereo not drawn)	none
COc1ccc(CC(=O)N2CCCC(c3noc(-c4cccc(F)c4)n3)C2)cc1OC (stereo not drawn)	none
CC1=NN(c2ccc(Cl)c(Cl)c2)C(=O)/C1=C/c1ccc(C)c([N+](=O)[O-])c1	none
CCN(CC)C(=O)C1CCCN(c2ccc([N+](=O)[O-])cc2C=O)C1 (stereo not drawn)	mHTT CaM bind 70.4
COc1cc(-c2nc3sc4c(c3c(=O)[nH]2)CCCC4)cc([N+](=O)[O-])c1O	none
CCN(Cc1ccccc1)S(=O)(=O)c1ccc(C(=O)Nc2nnc(C)o2)cc1	mHTT CaM bind 74
O=C(c1cccc(Oc2cc(-c3ccccc3)ncn2)c1)N1CCCC1	mHTT CaM bind 70.3, Pf apPOL block 60.4
N#Cc1ccccc1NC(=O)NCC1CN(c2ccc3c(c2)OCO3)C(=O)O1 (stereo not drawn)	none
O=C(Nc1ccccc1Cl)c1cnc(-c2ccc(F)cc2)nc1-c1ccncc1	none
CCc1nc(-c2ccc(C(=O)N3CCN(c4ccccc4)CC3)cc2)cs1	none
COc1ccc(-c2[nH]ncc2CN2CCCC2c2cc(C(C)C)on2)cc1 (stereo not drawn)	none
CCC1C(=O)OC(c2ccc(Cl)cc2)C(C)(C)C1=O (stereo not drawn)	none
CCNC(=O)C1CCN(c2nc3ccc(-c4cccnc4)nc3s2)CC1	none
O=S(=O)(Nc1ccccn1)c1ccc2[nH]c3c(c2c1)CCCCC3	none
Cc1cccc(NC(=O)N2CCc3[nH]cnc3C2c2ccncc2)c1 (stereo not drawn)	none
COc1cccc(NC(=O)N2CCc3cn(C)c4cccc(c34)C2)c1	none
Cc1nc(C)c(Cc2ccc(Cl)cc2)c(N2CCN(C(=O)C3CCOC3)CC2)n1 (stereo not drawn)	mHTT CaM bind 64
Cc1cccc(-c2nc(-c3cn(-c4ccccc4)nn3)no2)c1	none
CC(=O)Nc1ccc(Cl)c2c1C(=O)c1ccccc1C2=O	none
CCOc1cc2c(c([N+](=O)[O-])c1)NC(C1CC=CCC1)C1CC=CC21 (stereo not drawn)	mHTT CaM bind 71.0
Cc1ccc(-n2[nH]c(=O)c(C=c3c(C)c(C#N)c4nc5ccccc5n4c3=O)c2O)cc1C	none
COc1ccc(Br)cc1C=Nc1c(-c2ccco2)nc2ccccn12	none
NS(=O)(=O)c1ccc(CCNC(=O)C2CCN(c3nc4cccnc4s3)CC2)cc1	none
O=C(Cc1cccs1)Nc1cccc(C(=O)c2ccccc2)c1	none
CCOc1ccccc1NC(=O)c1ccccc1Cl	none
S=c1sc2c(Cl)ncnc2n1-c1ccccc1	mHTT CaM bind 83 (no result: Pf apPOL block)
COc1ccc(CC(=O)NCC2(O)CCOc3ccccc32)cc1OC (stereo not drawn)	none
CCN(CC)CCNC(=O)c1c(O)c2cc(F)cc3c2n(c1=O)C(C)CC3 (stereo not drawn)	mHTT CaM bind 61.0
CC1=C(C)CC(C(=O)Nc2ccc(Cl)cc2)C(C(=O)O)C1 (stereo not drawn)	none
O=c1ccc(-c2ccccc2)nn1CCc1nc(-c2ccc(F)cc2)no1	none
Cc1ccnc(SCC(=O)N2CCc3ccccc3C2)n1	none
C=CCc1cc(OC)c(O)c(-c2cc(CC=C)cc(OC)c2O)c1	mHTT CaM bind 61.0
COc1ccc(S(=O)(=O)NCc2ccc(S(N)(=O)=O)cc2)cc1	none
COc1cccc(C(=O)N=c2sc(C)cn2CC(=O)N2CCCC2)c1	Pf apPOL block 86.6
NNC(=O)CS(=O)Cc1cccc(C(F)(F)F)c1 (stereo not drawn)	none (no result: mHTT CaM bind)
CC(=O)Nc1ccc(CNc2ccc(C)cc2)cc1	none
COc1ccccc1N1CCN(C(=O)c2sc3cccc(F)c3c2OC)CC1	mHTT CaM bind 78
O=C(c1csc(-c2ccncc2)n1)N1CCN(c2cccc(C(F)(F)F)c2)CC1	mHTT CaM bind 63.0
CCSc1ccccc1C(=O)Nc1nnc(C2CCCCC2)o1	none
O=C(O)c1ccc([N+](=O)[O-])c2c1NC(c1ccccc1)C1CC=CC21 (stereo not drawn)	mHTT CaM bind 80!
CN(C)c1ccc([N+](=O)[O-])cc1/C=C1\C(=O)NN(c2ccc(F)cc2)C1=O	none
O=C1NC(=S)S/C1=C/c1ccco1	none (no result: Pf apPOL block)
CC(=O)Nc1ccc(O)c(C(=O)O)c1	none (no result: mHTT CaM bind)
Cc1cccc(NC(=O)CN2C(=O)C(c3ccccc3)=NC23CCCCC3)c1	none
N#Cc1ccc(/C=C2/NC(=O)N(Cc3ccc(Cl)cc3)C2=O)cc1	none
Cc1ccc(C)c(N2CCN(c3ncnc4c3nc3n4CCCC3)CC2)c1	none
CCC(C(=O)NCCc1ccc(OC)c(OC)c1)c1ccccc1 (stereo not drawn)	none
CCOc1cccc(C(Nc2cccc(C)n2)c2ccc3ccc(C)nc3c2O)c1 (stereo not drawn)	mHTT CaM bind 70
Cc1nn(C)c(C)c1CCN(C)c1nc(C2CC2)nc2c1CCC2	none
Cc1ccc(CN2C(=O)NC3(CCN(C(=O)Cc4ccc(Cl)cc4)CC3)C2=O)cc1	none
Cc1ccc(N2C(=O)CC(NCc3ccc4c(c3)OCO4)C2=O)cc1 (stereo not drawn)	none
CCCCN1C(=O)CN(C2CCCCC2)C(=O)C1c1ccc(OCCC)c(OC)c1 (stereo not drawn)	mHTT CaM bind 53.0
